Test results: PubChem BioAssay (NCI)
This is part of a sample that, as a whole, favours compounds with a hit. Of some 83,000 tested, about 20% had one in any assay.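 How to read the values: 0–100, growth inhibition (40 = 60% inhibited); 0, no net growth; -100 to 0, cell death (-40 = 40% of starting cells died; -100 = all dead).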 The source made the active and inactive calls. How the source made its calls: active means growth percent below 10; inactive means the rest.

Test system: SK-MEL-5 melanoma
Assay: NCI-60 one-dose screen, 48 h (100 = growth as untreated, 0 = no growth, -100 = all killed)
Conditions: 10 µM unless noted

Row | SMILES | growth
1 | CN1CC=C(c2cc(NC(=O)Nc3ccc(Oc4ccnc(NC(=O)C5CC5)c4)c(F)c3)cc(C(F)(F)F)c2)CC1 | -43.9% (active)
2 | COc1ccc(C(=O)c2cc(OC)c(C)c(OC)c2)cc1OC(=O)CCl | 9.8% (active)
3 | NC(=O)C(O)(c1ccccc1)c1ccccc1 | 106% (inactive)
4 | CCOC(=O)C(=Cc1c(-c2ccccc2)[nH]c2ccccc12)C(=O)OCC | 41.6% (inactive)
5 | C=C(C)[C@@H]1CC[C@]2(C(=O)OCCCC[P+](c3ccccc3)(c3ccccc3)c3ccccc3)CC[C@]3(C)[C@H](CC[C@@H]4[C@@]5(C)CC[C@H](OC(=O)C(Cl)Cl)C(C)(C)[C@@H]5CC[C@]43C)[C@@H]12 | -99.4% (active)
6 | CC(=O)Nc1ccc2c(c1)Cc1cc(F)ccc1-2 | 102% (inactive)
7 | Cc1nccc2c3ccc(OCc4cn(-c5ccccc5)nn4)cc3n(CCCc3ccccc3)c12 | 80.4% (inactive)
8 | N#Cc1c(NC(=O)c2cccs2)[n+]([O-])c2cc(C(F)(F)F)ccc2[n+]1[O-] | 58% (inactive)
9 | O=C(Nc1ccccc1)NS(=O)(=O)c1c[nH]c(=S)[nH]c1=O | 104% (inactive)
10 | O=C(CSC(=S)N1CCCCC1)Nc1ccccc1 | 97.5% (inactive)
11 | COc1ccccc1-c1ccc2nc(NC(=O)Nc3cc(C(F)(F)F)cc(C(F)(F)F)c3)sc2c1 | -86.1% (active)
12 | Cc1cc(Cl)cc(CN(Cc2ccccc2)Cc2c(O)ccc3ccccc23)c1O | 95.1% (inactive)
13 | Cn1cc(-c2ccc3c(c2)ncn3-c2ccc(CC(=O)Nc3cc(C(C)(C)C)on3)cc2)cn1 | 48.2% (inactive)
14 | COc1ccc2nc(-c3ccc(Cl)cc3)cc(C(=O)N3N=C(c4ccc(N)cc4)CC3c3ccccc3)c2c1 (centres undefined) | 39.4% (inactive)
15 | COc1cc(C(=O)Nc2cc(O)c(C/C=C(\C)CCC=C(C)C)c(O)c2)cc2c1O[C@]1(C)CC[C@@H](O)C(C)(C)[C@H]1C2 | -39.6% (active)
16 | C=C(C)[C@@H]1CC[C@]2(C(=O)NCCCO)CC[C@]3(C)[C@H](CC[C@@H]4[C@@]5(C)CCCNC(C)(C)[C@@H]5CC[C@]43C)[C@@H]12 | 13% (inactive)
17 | Nc1ccc2c(c1)C(=O)C(=O)c1c-2nc2ccccn12 | -99.8% (active)
18 | CC(C)NS(=O)(=O)c1cccc(-c2ccc3c(=O)n(CCCN)c4c(c3c2)C(=O)c2ccccc2-4)c1 | 98.8% (inactive)
19 | CCSc1nc(Cl)c(C#N)c(-c2ccc(F)cc2)n1 | 97.1% (inactive)

Row | SMILES | growth
20 | COc1ccc(-c2[nH]c3ccc(OC)cc3c2C=C(C#N)C#N)cc1 | 15.5% (inactive)
21 | OCCNc1nc(NCCO)nc(Nc2ccc(C3=NN(c4cc(Cl)cc(Cl)c4)C(c4ccccc4)C3)cc2)n1 (centres undefined) | 51.7% (inactive)
22 | COc1ccc2[nH]c(=O)c(/C=C/C(=O)c3ccccc3OC)cc2c1 | 25.2% (inactive)
23 | CC(=O)Nc1nc2c(c(N)c1C#N)C(c1cccc(Cl)c1)C1=C(CCCC1=O)N2c1sc2c(c1C#N)CCCC2 (centres undefined) | 61.5% (inactive)
24 | C#C[C@@]1(O)[C@@H](CO)O[C@@H](n2cnc3c(-c4ccccc4)ncnc32)[C@@H]1O | 104% (inactive)
25 | COc1cc(-c2cn(-c3ccc(Cl)c(Cl)c3)c(=O)[nH]2)cc(OC)c1OC | 101% (inactive)
26 | Nc1ccc(C2=NN(C(=O)c3cc(-c4ccc(Cl)cc4)nc4ccccc34)C(c3ccccc3)C2)cc1 (centres undefined) | 25.9% (inactive)
27 | Cc1c(Cl)cccc1NC(=O)c1sc2nc3c(cc2c1N)COCC3 | 23.9% (inactive)
28 | CC1CCN(CCCCCOc2ccc3oc4ccccc4c(=O)c3c2)CC1 | -12.2% (active)
29 | O=S(=O)(Nc1nccs1)c1ccc(Nc2nc(-c3ccncc3)cs2)cc1 | 107% (inactive)
30 | N#Cc1c(-c2ccc(F)cc2)nc(N/N=C/c2cccc(O)c2)nc1N1CCOCC1 | 90% (inactive)
31 | COc1cc(-c2csc(NC(=O)Nc3cc(Cl)cc(Cl)c3)n2)cc(OC)c1OC | 54.5% (inactive)
32 | COc1ccc(C(=O)c2cc(F)c(F)c(OC)c2F)cc1OC(=O)CCl | 29% (inactive)
33 | Cc1c(Cl)cccc1NC(=O)c1sc2nc3c(cc2c1N)CCCCCC3 | 28.7% (inactive)
34 | C#C[C@@]1(O)[C@@H](CO)O[C@@H](n2cc(-c3ccco3)c3c(N)ncnc32)[C@@H]1O | 89% (inactive)
35 | COc1cc(/C=C/C(=O)c2ccc(NC(=O)CSc3nnc(-c4cc(OC)c(OC)c(OC)c4)n3-c3ccccc3)cc2)cc(OC)c1OC | 17.6% (inactive)
36 | COc1ccccc1C(=O)/C=C/c1cc2cccc(OC)c2[nH]c1=O | -39.2% (active)
37 | CN1C(=O)c2cc(Cl)nc3c(NC(=O)c4cccc(Cl)c4)c(Cl)c(NC(=O)c4cccc(Cl)c4)c1c23 | 4.57% (active)

Test system: UACC-62 melanoma
Assay: as above
Conditions: 10 µM unless noted

Row | SMILES | growth
38 | CN1CC=C(c2cc(NC(=O)Nc3ccc(Oc4ccnc(NC(=O)C5CC5)c4)c(F)c3)cc(C(F)(F)F)c2)CC1 | -22.1% (active)
39 | COc1ccc(C(=O)c2cc(OC)c(C)c(OC)c2)cc1OC(=O)CCl | 38% (inactive)
40 | NC(=O)C(O)(c1ccccc1)c1ccccc1 | 95.9% (inactive)
41 | CCOC(=O)C(=Cc1c(-c2ccccc2)[nH]c2ccccc12)C(=O)OCC | 43.5% (inactive)
42 | C=C(C)[C@@H]1CC[C@]2(C(=O)OCCCC[P+](c3ccccc3)(c3ccccc3)c3ccccc3)CC[C@]3(C)[C@H](CC[C@@H]4[C@@]5(C)CC[C@H](OC(=O)C(Cl)Cl)C(C)(C)[C@@H]5CC[C@]43C)[C@@H]12 | -43.2% (active)
43 | CC(=O)Nc1ccc2c(c1)Cc1cc(F)ccc1-2 | 90.7% (inactive)
44 | Cc1nccc2c3ccc(OCc4cn(-c5ccccc5)nn4)cc3n(CCCc3ccccc3)c12 | 83.3% (inactive)
45 | N#Cc1c(NC(=O)c2cccs2)[n+]([O-])c2cc(C(F)(F)F)ccc2[n+]1[O-] | 96.8% (inactive)
46 | O=C(Nc1ccccc1)NS(=O)(=O)c1c[nH]c(=S)[nH]c1=O | 99.5% (inactive)
47 | O=C(CSC(=S)N1CCCCC1)Nc1ccccc1 | 91.6% (inactive)
48 | COc1ccccc1-c1ccc2nc(NC(=O)Nc3cc(C(F)(F)F)cc(C(F)(F)F)c3)sc2c1 | 10.8% (inactive)
49 | Cc1cc(Cl)cc(CN(Cc2ccccc2)Cc2c(O)ccc3ccccc23)c1O | 89.3% (inactive)
50 | Cn1cc(-c2ccc3c(c2)ncn3-c2ccc(CC(=O)Nc3cc(C(C)(C)C)on3)cc2)cn1 | 35.4% (inactive)
51 | COc1ccc2nc(-c3ccc(Cl)cc3)cc(C(=O)N3N=C(c4ccc(N)cc4)CC3c3ccccc3)c2c1 (centres undefined) | 37% (inactive)
52 | COc1cc(C(=O)Nc2cc(O)c(C/C=C(\C)CCC=C(C)C)c(O)c2)cc2c1O[C@]1(C)CC[C@@H](O)C(C)(C)[C@H]1C2 | 0.641% (active)
53 | C=C(C)[C@@H]1CC[C@]2(C(=O)NCCCO)CC[C@]3(C)[C@H](CC[C@@H]4[C@@]5(C)CCCNC(C)(C)[C@@H]5CC[C@]43C)[C@@H]12 | 83.8% (inactive)
54 | Nc1ccc2c(c1)C(=O)C(=O)c1c-2nc2ccccn12 | -85.3% (active)
55 | CC(C)NS(=O)(=O)c1cccc(-c2ccc3c(=O)n(CCCN)c4c(c3c2)C(=O)c2ccccc2-4)c1 | 108% (inactive)
56 | CCSc1nc(Cl)c(C#N)c(-c2ccc(F)cc2)n1 | 93.4% (inactive)

Row | SMILES | growth
57 | COc1ccc(-c2[nH]c3ccc(OC)cc3c2C=C(C#N)C#N)cc1 | 33.1% (inactive)
58 | OCCNc1nc(NCCO)nc(Nc2ccc(C3=NN(c4cc(Cl)cc(Cl)c4)C(c4ccccc4)C3)cc2)n1 (centres undefined) | 20.9% (inactive)
59 | COc1ccc2[nH]c(=O)c(/C=C/C(=O)c3ccccc3OC)cc2c1 | 25.7% (inactive)
60 | CC(=O)Nc1nc2c(c(N)c1C#N)C(c1cccc(Cl)c1)C1=C(CCCC1=O)N2c1sc2c(c1C#N)CCCC2 (centres undefined) | 59.8% (inactive)
61 | C#C[C@@]1(O)[C@@H](CO)O[C@@H](n2cnc3c(-c4ccccc4)ncnc32)[C@@H]1O | 108% (inactive)
62 | COc1cc(-c2cn(-c3ccc(Cl)c(Cl)c3)c(=O)[nH]2)cc(OC)c1OC | 95.3% (inactive)
63 | Nc1ccc(C2=NN(C(=O)c3cc(-c4ccc(Cl)cc4)nc4ccccc34)C(c3ccccc3)C2)cc1 (centres undefined) | 38.9% (inactive)
64 | Cc1c(Cl)cccc1NC(=O)c1sc2nc3c(cc2c1N)COCC3 | 31.1% (inactive)
65 | CC1CCN(CCCCCOc2ccc3oc4ccccc4c(=O)c3c2)CC1 | 14.3% (inactive)
66 | O=S(=O)(Nc1nccs1)c1ccc(Nc2nc(-c3ccncc3)cs2)cc1 | 94.7% (inactive)
67 | N#Cc1c(-c2ccc(F)cc2)nc(N/N=C/c2cccc(O)c2)nc1N1CCOCC1 | 87.7% (inactive)
68 | COc1cc(-c2csc(NC(=O)Nc3cc(Cl)cc(Cl)c3)n2)cc(OC)c1OC | -62.2% (active)
69 | COc1ccc(C(=O)c2cc(F)c(F)c(OC)c2F)cc1OC(=O)CCl | 31.7% (inactive)
70 | Cc1c(Cl)cccc1NC(=O)c1sc2nc3c(cc2c1N)CCCCCC3 | 32% (inactive)
71 | C#C[C@@]1(O)[C@@H](CO)O[C@@H](n2cc(-c3ccco3)c3c(N)ncnc32)[C@@H]1O | 80.2% (inactive)
72 | COc1cc(/C=C/C(=O)c2ccc(NC(=O)CSc3nnc(-c4cc(OC)c(OC)c(OC)c4)n3-c3ccccc3)cc2)cc(OC)c1OC | 20.8% (inactive)
73 | COc1ccccc1C(=O)/C=C/c1cc2cccc(OC)c2[nH]c1=O | -29.1% (active)
74 | CN1C(=O)c2cc(Cl)nc3c(NC(=O)c4cccc(Cl)c4)c(Cl)c(NC(=O)c4cccc(Cl)c4)c1c23 | 6.83% (active)
